GPR151 ag = human GPR151 activation; Q8TDV0; PathHunter beta-arrestin GPR151 cells, luminescence; activation, % at 11.2 µM; 650,000 compounds, 1% hits; AID 1508602; in the data active = activation above about 4.9%
FBW7 activator = activators of human E3 ligase FBW7; Q969H0; AlphaScreen FBW7–phospho-cyclin E peptide binding, activator screen; normalized activity (activation), % at 26.1 µM; 650,000 compounds, 0.13% hits; AID 1259310; in the data active = normalized activity above about 1.9%;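 also: purified mutant Fbw7 with reduced substrate affinity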
MITF primary = human MITF inhibition, primary screen. 650,000 compounds, 0.91% hits. O75030. AlphaScreen MITF homodimerization, bead proximity signal. inhibition, % at 2.6 µM; in the data active = inhibition above about 50%
Target sequence (O75030 whole entry, looked up): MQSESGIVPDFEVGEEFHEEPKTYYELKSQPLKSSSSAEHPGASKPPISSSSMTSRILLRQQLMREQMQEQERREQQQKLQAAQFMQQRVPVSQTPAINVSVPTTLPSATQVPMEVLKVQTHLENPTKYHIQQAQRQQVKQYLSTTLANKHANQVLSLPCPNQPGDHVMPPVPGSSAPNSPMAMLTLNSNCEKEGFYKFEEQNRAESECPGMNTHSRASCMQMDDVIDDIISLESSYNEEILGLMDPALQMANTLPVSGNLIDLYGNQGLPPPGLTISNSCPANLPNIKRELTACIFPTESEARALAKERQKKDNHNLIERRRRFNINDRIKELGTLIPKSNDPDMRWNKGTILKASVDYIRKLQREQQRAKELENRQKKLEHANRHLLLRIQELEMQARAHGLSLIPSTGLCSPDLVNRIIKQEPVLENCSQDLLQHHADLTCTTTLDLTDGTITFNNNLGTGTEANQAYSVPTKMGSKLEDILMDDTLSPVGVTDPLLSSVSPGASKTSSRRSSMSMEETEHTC
TEAD-YAP block = TEAD-YAP interaction inhibition; HEK-TIYL cells, TEAD-Gal4/YAP UAS-luciferase luminescence; inhibition, % at 9.12 µM; AID 1259422; 640,000 compounds, 1.4% hits; in the data active = inhibition above about 32%
GPR151 confirm = confirmation of human GPR151 activators; shares compounds with GPR151 ag; GPR151 PathHunter beta-arrestin cells, luminescence, 90 min; % of EA-reagent control over plate median; activation, % at 11.2 µM; 6,700 tested, under 10 active; AID 1508609;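 active = mean percent activation across replicates above the confirmation screen cutoff of 4.91%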
GPR119 counter = GPR119 activation, counter-screen for GPR151 activators; shares compounds with GPR151 ag; GPR119 PathHunter beta-arrestin cells, luminescence, 90 min; 0 = compound-well median, 100 = enzyme-acceptor control; activation, % at 11.2 µM; 6,700 compounds, 0.3% hits; AID 1508611;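 active = mean percent activation in the counterscreen above 29.09%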;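 also: counterscreen on off-target GPR119 to flag nonselective hits from the GPR151 activator screen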
Large screens that a line does not name were inactive (follow-up assays come after a bar, where shown); ! = not confirmed by another sample. Sampled rows, rich in hits. Any-hit rate of the full collection: about 3.5%.

COc1ccc(S(=O)(=O)N2N=C(C)Oc3ccccc3C2=O)cc1	GPR151 ag 5.2, TEAD-YAP block 44.1 | GPR151 confirm inactive | GPR119 counter inactive
CCn1c(N2CCC(C(=O)NCCO)CC2)nc2ccccc21	none
Cc1ccc(N2C(=O)CC(NCCc3ccc(Cl)cc3)C2=O)cc1 (centres undefined)	GPR151 ag 6.4 | GPR151 confirm inactive | GPR119 counter inactive
Cc1nn(C)c(C)c1NC(=O)Cn1nc2n(Cc3ccccc3F)c3ccccc3n2c1=O	none
O=C1N=C(N2CCOCC2)S/C1=C\c1ccc(F)cc1	none
CC(C)N1CCN(c2ccc(Oc3cc(Nc4ccccc4C(N)=O)c(C(F)(F)F)cn3)cc2)CC1	none
COC(=O)CN(c1ccc2c(c1)OCO2)S(=O)(=O)c1c(C)[nH]c(=O)[nH]c1=O	GPR151 ag 5.3 | GPR151 confirm inactive | GPR119 counter inactive
CC(C)(C)OC(=O)NCC(=O)NC(Cc1ccc(OCc2ccccc2)cc1)C(N)=O (centres undefined)	GPR151 ag 5.1 | GPR151 confirm inactive | GPR119 counter inactive
CC(=O)C1=C(C)N(Cc2ccccc2)C(=O)N[C@@H]1c1cccc(C(F)(F)F)c1	none (no result: TEAD-YAP block)
CCOC(=O)c1ccc(NC(=O)CCC(=O)OCC(=O)c2ccc([N+](=O)[O-])cc2)cc1	GPR151 ag 7.4 | GPR151 confirm inactive | GPR119 counter inactive
CCOc1ccc(-c2nc3s/c(=C\c4ccccc4F)c(=O)n3n2)cc1	GPR151 ag 11 | GPR151 confirm inactive | GPR119 counter inactive
CCOC(=O)Nc1cccc(Cl)c1Cl	none
CC1CCCN(c2nc3c(c(=O)[nH]2)CCN(CC2CCC=CO2)C3)C1 (centres undefined)	GPR151 ag 9.5 | GPR151 confirm inactive | GPR119 counter inactive
Cc1cccc(CS(=O)(=O)CC2Nc3ccc(C(=O)N4CCN(c5cccc(C(F)(F)F)c5)CC4)cc3NC2=O)c1 (centres undefined)	GPR151 ag 5.2 | GPR151 confirm inactive | GPR119 counter inactive
CC(=O)C1=C(O)C(=O)N(CCNCCO)C1c1ccc(Cl)cc1 (centres undefined)	none
O=C1NC(=O)c2cc(NC(=O)C3CC3)ccc21	GPR151 ag 5.2 | GPR151 confirm inactive | GPR119 counter inactive
O=C(C1CCN(Cc2cccc(O)c2)CC1)N1CCN(Cc2ccccc2)CC1	none
CC(=O)N1CCOc2cc(S(=O)(=O)N3CCC(Cc4ccccc4)CC3)c(C)cc21	GPR151 ag 5.0 | GPR151 confirm inactive | GPR119 counter inactive
O=C1c2cccc3cccc(c23)N1Cc1c(O)ccc2ccccc12	GPR151 ag 5.5 | GPR151 confirm inactive | GPR119 counter inactive
Cc1ccc(C(=O)NCc2ccco2)c(Cl)c1	GPR151 ag 8.7 | GPR151 confirm inactive | GPR119 counter inactive
O=C(c1ccccc1)c1ccccc1-n1cccc1	none
O=C1N(Cc2cccnc2)C[C@@H]2C[C@@H](c3cccn3-c3ncccn3)N3CCC[C@@]123	GPR151 ag 19.7 | GPR151 confirm inactive | GPR119 counter inactive
CCS(=O)(=O)Nc1cccc(N2CCC(NCc3cccc(OC)c3OC)CC2)c1	none
C/C(=N/NS(=O)(=O)c1ccc(C)cc1)c1c(O)c2ccccc2oc1=O	GPR151 ag 5.4 | GPR151 confirm inactive | GPR119 counter inactive
COc1ccccc1C(=O)Nc1cccc(N2CCC(N(C)Cc3nnc(C)o3)CC2)c1	none
CC(=O)Nc1ncc2c(n1)CC(C)(C)CC2=O	none
COc1ccc2c(c1)-c1c(ssc1=S)C(C)(C)N2C(=O)Cc1ccccc1	GPR151 ag 6.3 | GPR151 confirm inactive | GPR119 counter inactive
COCCCNCCOCCOc1cc(Cl)ccc1Cl	none
CCCCCCN1C(=O)C2C(C(=O)Nc3ccc(OCC)cc3)C3C=CC2(O3)C1C(=O)NC1CCCCC1 (centres undefined)	none
CCCn1c2c(c(=O)n(C)c1=O)C(c1ccc(C)cc1)C1=C(COC1=O)N2 (centres undefined)	none
Fc1ccc(Nc2ccn3ncc(-c4cccs4)c3n2)cc1Cl	none
COc1ccc(C(=O)OCc2nnc(-c3ccc([N+](=O)[O-])cc3)o2)cc1	none
COC(=O)CCC(=O)OC1(C)C(=O)C=C2C=C(C3CC3)OC=C2C1=O (centres undefined)	GPR151 ag 5.8 (no result: TEAD-YAP block) | GPR151 confirm inactive | GPR119 counter inactive
CCc1ccc(-n2c(=S)sc3c(=O)n(-c4ccc(C)cc4)c(SCc4ccc(Cl)cc4)nc32)cc1	none
O=[N+]([O-])c1ccc(CSC2=NCCN2)cc1	GPR151 ag 7.2 | GPR151 confirm inactive | GPR119 counter inactive
Cc1cc(C)cc(NC(=O)CC2CC3CCC2C3)c1 (centres undefined)	GPR151 ag 8.7 | GPR151 confirm inactive | GPR119 counter inactive
CCCCOc1ccc(/C=c2\sc3nc(-c4ccc(Cl)cc4)nn3c2=O)cc1	none
CC(=O)Nc1ccc(Nc2cc(N3CCCC3CO)ncn2)cc1 (centres undefined)	GPR151 ag 5.2 | GPR151 confirm inactive | GPR119 counter inactive
Cc1nc2ccccn2c(=O)c1CCN1CCC(C(=O)c2ccc(F)cc2)CC1	GPR151 ag 9.9! | GPR151 confirm inactive | GPR119 counter inactive
O=[N+]([O-])c1cccc(C=Nc2ccc(F)cc2)c1O	none
Cc1nc2nc(NCc3ccccc3F)[nH]n2c(=O)c1C	GPR151 ag 5.0 | GPR151 confirm inactive | GPR119 counter inactive
CCn1c(C)cc(C=C2C(=O)c3ccccc3C2=O)c1C	GPR151 ag 8.2, TEAD-YAP block 66 | GPR151 confirm inactive | GPR119 counter inactive
CCN(CC)C(=O)C1CCCN(Cc2cccc([N+](=O)[O-])c2)C1 (centres undefined)	none
CC1(C)C=C(c2ccc(O)cc2O)CC(C)(C)N1	none
Cc1ccccc1Nc1nc(N)nc(COc2ccc([N+](=O)[O-])cc2Cl)n1	GPR151 ag 5.7 | GPR151 confirm inactive | GPR119 counter inactive
CCCCNC(=O)CC1Nc2c3ccccc3nc(=S)n2C1=O (centres undefined)	GPR151 ag 9.6 | GPR151 confirm inactive | GPR119 counter inactive
O=C(O)CN1C(=O)/C(=C/c2ccc(I)o2)SC1=S	GPR151 ag 6.7, MITF primary 55.4 | GPR151 confirm inactive | GPR119 counter inactive
C/C=C/c1ccc(OCCCCNCCN(C)C)c(OC)c1	none
Cc1c(NC(=O)CCSc2ccc(Cl)cc2)c(=O)n(-c2ccccc2)n1C	GPR151 ag 5.2 | GPR151 confirm inactive | GPR119 counter inactive
CC1=CC2=NC(=O)/C(=C\c3ccc(-c4cccc(Cl)c4)o3)C(=N)N2O1	GPR151 ag 5.9 | GPR151 confirm inactive | GPR119 counter inactive
Cc1ccc(C2=N/C(=C\c3ccc(OCc4ccccc4)cc3)C(=O)O2)cc1[N+](=O)[O-]	none
CC(=O)N(Cc1ccc(F)cc1)C1=C(Cl)C(=O)c2ccccc2C1=O	none
CCOc1ccc(NC(=O)C2CCN(c3nc4ccc(OCC)cc4s3)CC2)cc1	none
